# Results as given in PubChem BioAssay (EPA / NIEHS).
# Calls of active or inactive are those of the source. How the source made its calls: active means hit-call score of the fitted dose curve at least 0.9, where 1 is the maximum; inactive means score below 0.9.
# Read-out: Monokine induced gamma interferon (MIG), CXCL9 (gene 4283)
# Test: BSK_hDFCGF_MIG: BioMAP Diversity Plus: hDFCGF Assay for Monokine induced gamma interferon (MIG) Biomarker Activity (AID 2283063)
# Conditions: primary human foreskin fibroblasts; actives raise or lower the signal
# Outline: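 ELISA read-out of MIG from primary human dermal fibroblasts 24 h post-dosing. Gain or loss of signal fitted bidirectionally, DMSO as baseline.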
Compound,AC50,outcome
On1ccccc1=S,0.204 µM (active),–
O=c1[nH]c2ccc(S(=O)CCN3CCC(Cc4ccc(F)cc4)CC3)cc2o1 (stereo not given),–,inactive
O=C(NS(=O)(=O)/C=C/c1ccccc1)c1ccc(F)cc1Cl,–,inactive
COc1ccc(-n2nc(C(F)F)cc2-c2ccc(S(C)=O)cc2)cc1 (stereo not given),–,inactive
CCCN(C1CCN(C(=O)C2CCNCC2)CC1)[C@@H]1CCc2ccc(OC)cc2C1,–,inactive
O=C1CCCCCN1,–,inactive
Nc1cccc(N)c1,–,inactive
Fc1ccccc1[C@@H](F)COC1CCC(Nc2ncnc3[nH]ncc23)CC1 (stereo not given in full),–,inactive
CCn1nc(Cc2ccccc2)cc1C1CCN(C[C@H]2C[C@H](N(C)[C@@H](C(=O)O)C(C)C)C[C@@H]2c2cccc(F)c2)CC1,–,inactive
C=CC(=C)CCC=C(C)C,–,inactive
CC(C)(O)c1coc(S(=O)(=O)NC(=O)Nc2c3c(cc4c2CCC4)CCC3)c1,–,inactive
CC(=O)OCCC(C)C,–,inactive
O=C1OC(=O)C2C3C=CC(C3)C12 (stereo not given),–,inactive
O=C(O)c1cccc(Oc2ccccc2)c1,–,inactive
CCCCCCCCCCCCCCCO,–,inactive
O=C(CCCCCCCCc1cccnc1)N1CCC(C=C(c2ccccc2)c2ccccc2)CC1,11.5 µM (active),–
COC(=O)c1ccccc1O,–,inactive
CCC(C)(C)C(=O)O[C@H]1C[C@@H](C)C=C2C=C[C@H](C)[C@H](CC[C@@H]3C[C@@H](O)CC(=O)O3)[C@H]21,–,inactive
O=c1n(CC2CO2)c(=O)n(CC2CO2)c(=O)n1CC1CO1 (stereo not given),15.5 µM (active),–
O=C(O)c1cccc(N(Cc2cccnc2)c2ccc(OC(F)F)c(OC(F)F)c2)c1,–,inactive
C1=CCCC=CCCC=CCC1,–,inactive
O=C(O)c1cc(N=Nc2ccc(S(=O)(=O)Nc3ccccn3)cc2)ccc1O,–,inactive
CCOc1cccc(-n2cc(C(=O)N3CCN(c4cc(C(=O)O)c5ccccc5c4)CC3)nc2-c2ccc(C)cc2)c1,26.3 µM (active),–
CC(C)CCO,–,inactive
CC(=O)OC[C@H]1O[C@@](COC(C)=O)(O[C@H]2O[C@H](COC(C)=O)[C@@H](OC(C)=O)[C@H](OC(C)=O)[C@H]2OC(C)=O)[C@@H](OC(C)=O)[C@@H]1OC(C)=O,–,inactive
NC(=O)NO,–,inactive
COc1ccc(/C=C/S(=O)(=O)NC(=O)c2ccc(C)cc2Cl)cc1,–,inactive
Nc1ccc(Nc2ccccc2)cc1,–,inactive
CN(C)c1ccc(Cc2ccc(N(C)C)cc2)cc1,–,inactive
Cc1ccc(C)c(O)c1,–,inactive
